IL1B secr inh: inflammasome signaling inhibition, IL-1 beta readout | 360,000 tested, 4.7% active | AID 743279 | THP-1 LPS/ATP IL-1B secretion, AlphaLISA, 16 h; stronger effect = lower value | activity change, % at 57.5 µM; in the data active = activity change below about -50%; inconclusive = mostly about -30% to -49%
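THP-1 cells pretreated 1 hr with compounds (up to 57.5 uM final), then stimulated with LPS (250 ng/mL final) plus ATP (1.25 mM final); secreted IL-1B measured by AlphaLISA after 16 hr, decreased signal indicating inhibition.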
TDP1 cell CPT: DT40-hTDP1 cell growth loss with CPT; chicken DT40 Tdp1-/-;hTDP1 cells + 20 nM CPT, ATP luminescence, 48 h; Potency, µM (titrated, usually from 46.2 µM), for inactives: top-dose activity change, negative = growth inhibition, hits mostly inhibitors; 420,000 tested, 12% active; note: potency is the fitted concentration of half-maximal effect; nearly all actives have a fitted effect of over 55% in size
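Chicken DT40 Tdp1-/- cells complemented with human TDP1, 400 cells/well, exposed to compounds plus 20 nM camptothecin for at least 48 h at 37 C; viability read as ATP content by CellTiter-Glo luminescence.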
Gal4-VP16 FLuc: Gal4-VP16 reporter inhibition counter-screen; Drosophila S2 Gal4-VP16 UAS-luciferase, luminescence, 20 h; Potency, µM (titrated, usually from 53.6 µM), without a hit: at the top dose activity, negative = inhibition, usual class: inhibitors; 310,000 tested, 3.5% active; AID 2546;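 note: Gal4-VP16 expression switched on by copper sulfate through the metallothionein promoter; potency is the fitted concentration of half-maximal effect; nearly all actives have a fitted effect of over 50% in size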
RORg inh: inhibitors of mouse ROR gamma transcriptional activity | P51450 | Drosophila S2 Gal4-RORgamma UAS-luciferase reporter, 20 h | Potency, µM (titrated, usually from 53.6 µM), for the others: top-dose activity change, negative = inhibition, most hits filed as inhibitors | 310,000 tested, 5.4% active | AID 2551; note: potency is the fitted concentration of half-maximal effect; nearly all actives have a fitted effect of over 60% in size
Target sequence (P51450 whole entry, looked up, the tested form may be a part): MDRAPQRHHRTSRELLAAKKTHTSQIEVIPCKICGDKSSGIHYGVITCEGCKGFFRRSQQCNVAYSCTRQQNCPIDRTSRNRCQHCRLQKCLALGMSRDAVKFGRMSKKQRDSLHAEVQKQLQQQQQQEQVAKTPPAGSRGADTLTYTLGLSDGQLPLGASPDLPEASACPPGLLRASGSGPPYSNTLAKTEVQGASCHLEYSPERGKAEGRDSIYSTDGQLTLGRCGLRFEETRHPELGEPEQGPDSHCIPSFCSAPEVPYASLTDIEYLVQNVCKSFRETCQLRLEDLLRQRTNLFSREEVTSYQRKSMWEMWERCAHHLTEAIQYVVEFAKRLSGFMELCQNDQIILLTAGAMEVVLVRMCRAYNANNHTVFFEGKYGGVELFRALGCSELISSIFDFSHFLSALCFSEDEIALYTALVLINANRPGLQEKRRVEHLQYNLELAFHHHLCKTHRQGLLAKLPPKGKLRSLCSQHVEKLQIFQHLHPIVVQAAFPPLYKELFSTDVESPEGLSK
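ROR gamma transcriptional activity was tracked as Gal4-UAS luciferase output in stably transfected Drosophila Schneider cells, with compound added 1 hr before 700 uM copper sulfate induction and a 20 hr ambient-temperature incubation.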
TDP1 cell noCPT: qHTS for Inhibitors of human tyrosyl-DNA phosphodiesterase 1 (TDP1): qHTS in cells in absence of CPT. DT40 Tdp1-/- hTDP1 cells, no CPT, ATP luminescence, 48 h. Potency, µM (titrated, usually from 46.2 µM), without a hit: at the highest dose activity change, negative = growth inhibition, actives largely listed as inhibitors. 420,000 tested, 15% active; note: potency is the fitted concentration of half-maximal effect; nearly all actives have a fitted effect of over 55% in size
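No-CPT arm: Tdp1-/-;hTDP1 DT40 cells (400/well) plus compounds, incubated ≥48 hr at 37 °C. Readout CellTiter-Glo luminescence.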
LDHA block: blocks human lactate dehydrogenase A. purified LDHA, NADH/diaphorase-resazurin fluorescence; stronger effect = lower value. P00338. AID 1347041. 480,000 tested, 0.15% active. activity change, % (values are at about 110 or 230 µM); in the data active = activity change below about -30%; inconclusive = mostly about -25% to -30%;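 note: plate controls were DMSO wells for no effect and wells without enzyme for full effect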
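Resorufin fluorescence (ex540/em590), read at 0 and 20 min after diaphorase/resazurin addition, reports the NADH left after a 5 min room-temperature reaction of 2 nM human LDH5 with 0.06 mM NADH and 0.2 mM pyruvate.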
* marks the source's active call; other numbers are inactive results; ? = inconclusive; . = not tested or not shown; [ ] = another dose, or the depositor's remark. A selection: hits, their analogues and other compounds. The true share with any hit is near 18%. Unless noted, calls come from the whole dose curve; as a rule, active = well fitted curve in the direction sought with a large enough effect; inconclusive = small, poorly fitted or top-dose-only effect, or another doubt; inactive = no such curve, though single readings can be large; an effect the other way counts as inactive or inconclusive. Unless noted, % is set by controls: 0 for no effect and ±100 for the full control effect.

SMILES | IL1B secr inh | TDP1 cell CPT | Gal4-VP16 FLuc | RORg inh | TDP1 cell noCPT | LDHA block
COc1ccc(NC(=O)C2Cc3c(-c4ccc(Cl)cc4)ccnc3O2)cn1 (stereo not drawn) | -7 | 15µM* | . | . | 21µM* | -3
Cn1c(-c2ccccn2)[n+](C)c2ccccc21 | 32 | -10% | -4% | 3% | 17% | -5
O=c1oc(-c2ccc(F)cc2)nc2ccsc12 | 52 | -2% | -30% | 0% | -21% | -6
CC(C)(C)NC(=O)COc1ncnc2c(Cl)cc(Cl)cc12 | . | . | . | . | . | -14
COc1ccc(-c2nc(SCC(=O)Nc3ccccc3)c(-c3ccc(F)cc3)[nH]2)cc1OC | . | ? | . | . | ? | 12
CCN(CC)Cc1nc2c(c(=O)[nH]1)C(CC)(CC)Cc1ccccc1-2 | -7 | ? | 5µM* | 1.6µM* | ? | 2
CC(C)COc1ccc(C2CC(=O)Nc3c(-c4ccccc4)csc32)cc1 (stereo not drawn) | . | . | . | . | . | 3
O=C(NNc1nc2ccc(Cl)cc2s1)c1cc(-c2cccs2)nc2ccccc12 | 174 | 2.6µM* | ? | 1.1µM* | 5.2µM* | -6
C[C@@H]1CN([C@@H](C)CO)C(=O)CCCn2nncc2CO[C@H]1CN(C)Cc1ccc(Oc2ccccc2)cc1 | -25 | ? | . | . | 16µM* | -25
CC(C)CNS(=O)(=O)c1cc(C(=O)OCC(=O)c2ccc3c(c2)OCCO3)c(Cl)cc1Cl | -240* | -21% | 11% | 36% | ? | -5
Cc1ccc(-c2nc(S(=O)(=O)c3ccccc3)c(SCC(=O)NCC3CCCO3)o2)cc1 (stereo not drawn) | -25 | ? | 0% | ? | 23µM* | -7
COc1cc(OC)cc(-c2noc(-c3csc([C@@H]4C[C@H](O)[C@@H](CO)O4)n3)n2)c1 | ? | ? | . | . | 15µM* | -6
Cc1nn(-c2nc(CC(=O)Nc3ccccc3F)cs2)c(C)c1Cc1ccccc1 | . | . | . | . | . | 0
CC(=O)Nc1ccc(NC(=O)c2ccccc2OCC2CCCO2)cc1Cl (stereo not drawn) | . | . | . | . | . | -4
COCCNC(=O)Cc1c(C)c2c(cc(C)c3c(C)coc32)oc1=O | -4 | -22% | -1% | -25% | ? | 0
Clc1ccc(/C=N\Nc2ccccc2)cc1 | 30 | -19% | 18% | 1% | -26% | 2
CCOC(=O)c1cnc2ccc(C)cc2c1Sc1ccc(F)cc1 | -12 | ? | 28µM* | ? | ? | 1
O=C(CCc1nnc(-c2ccc(-c3ccccc3)cc2)o1)N1CCCCC1 | -1 | ? | -9% | 22% | 21µM* | -5
CCCOc1c(C(=O)OC)sc2ccc(NC(=O)c3ccccc3)cc12 | . | . | . | . | . | 3
CN(C)c1ccc(CNc2nc3ccccc3s2)cc1 | . | . | 7.9µM* | 5µM* | . | .
COc1cc2cc(C(=O)NCC(=O)Nc3ccc4c(c3)OCCO4)[nH]c2c(OC)c1OC | . | . | . | . | . | -3
CCN(CC)S(=O)(=O)c1ccc(OC(C)C)c(NC(=O)c2ccc(OC(F)F)c(OC)c2)c1 | . | . | . | . | . | 10
S=c1[nH]nc(-c2ccco2)n1-c1ccc(Cl)cc1 | 17 | 0% | -29% | 8.9µM* | 6% | 0
COc1cccc(CN2C(=O)C(C)N(C(=O)c3ccccc3)c3ccccc32)c1 (stereo not drawn) | -4 | 13µM* | 7% | -15% | 6.5µM* | -4
CSc1cccc(N=Cc2cc(Cl)ccc2O)c1 | . | . | . | . | . | 12
SMILES | IL1B secr inh | TDP1 cell CPT | Gal4-VP16 FLuc | RORg inh | TDP1 cell noCPT | LDHA block
COc1cc(/C=N/n2nnnc2Nc2ccccc2)cc(OC)c1OC | ? | 15µM* | 2% | 43% | 18µM* | -7
COc1cccc(NC(=O)Nc2cccs2)c1 | 5 | ? | 5µM* | 6.3µM* | ? | -4
COc1ccc(Sc2ccccc2CN(C)C)cc1OC | -18 | -20% | 7% | -22% | ? | -2
CC(=O)c1cc(-c2ccc(F)cc2)n(CC(=O)NC2CCCCCC2)c1C | . | ? | . | . | 16µM* | -8
CC(Sc1nnc(-c2ccccc2F)n1C1CC1)c1ccccc1 (stereo not drawn) | . | . | . | . | . | -4
COc1ccccc1Oc1ccc(NC(=O)Cn2ncc3ccc(OC)c(OC)c3c2=O)cc1 | . | . | . | . | . | 0
COc1ccc2c(CNCc3cccs3)c(C(=O)O)n(Cc3ccc(C)cc3)c2c1 | . | -5% | . | . | -15% | -7
Cc1cccc2c(C(=O)NCCc3ccccc3)cc(-c3cccnc3)nc12 | . | . | . | . | . | 1
COc1cc(-c2cc(NC=O)c3ncc(-c4ccc(F)cc4)n3c2)cc(OC)c1OC | -24 | ? | . | . | ? | -2
CC(C)Cc1ccc(CN2C(C(C)C)C(=O)N(Cc3cn(CCC4OCCO4)nn3)CCS2(=O)=O)cc1 (stereo not drawn) | -56* | ? | . | . | 18µM* | 4
O=C(O)C(c1c[nH]c2ccccc12)N1CCN(C/C=C/c2ccccc2)CC1 (stereo not drawn) | . | . | . | . | . | 2
O=c1[nH]c2ccc([N+](=O)[O-])cc2[nH]1 | 7 | 10% | . | . | -1% | -9
COc1cc(/C=C2/SC(=S)N(Cc3ccccc3)C2=O)ccc1OCC(=O)O | 6 | 1% | 12% | 20% | 3% | -8
COc1ccc(/C=N/Nc2c(Cl)cc(Cl)cc2Cl)cc1CN1CCOCC1 | -12 | 16µM* | 3% | 31% | 15µM* | 1
COc1ccc(/C=N/NS(=O)(=O)c2ccccc2)cc1OC | 7 | 21µM* | -23% | ? | 23µM* | -1
Cc1ccc2c(c1)c1c(n2CC(O)CN2C(=O)CNC2=O)C(=O)CCC1 (stereo not drawn) | -10 | 7% | -4% | -3% | 4% | 6

From PubChem
